Experimental findings from PubChem BioAssay (NCATS) are described below.

Assay [1] in a line: qHTS Assay for Identifying Gametocytocidal Compounds (AID 743244). Also: potency is read from the fitted curve at half-maximal effect.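 As to max response: % is scaled to controls: 0 for no effect and ±100 for the full control effect; actives lower the fluorescent signal which means gametocytes are killed.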 The following applies: P. falciparum 3D7 stage III-V gametocytes, alamarBlue, 72 h; max response: stronger effect = lower value. A digest of the protocol: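 Stage III–V gametocytes of P. falciparum 3D7 were seeded at 20,000 cells/well onto pre-dispensed compounds. After 72 h, 37 °C, 5% CO2, alamarBlue was added for another 24 h.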
Background: qHTS replaces the single test concentration by a dilution series.

Assay [2] in a line: qHTS profiling for inhibitors of Plasmodium falciparum (3D7) proliferation (AID 743322; call rule not given here;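 also: infected erythrocytes exposed to compound for 72 h before lysis; 100% = DMSO vehicle wells and 0% = 0.29 µM artemisinin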). The following applies: P. falciparum 3D7 proliferation; at 28.7 µM (top of the series) unless noted. A digest of the protocol: (§1)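 Parasite DNA was quantified by SYBR Green I fluorescence (ex 485, em 535 nm) after overnight lysis in saponin/Triton buffer at room temperature. Cultures at 0.3% parasitemia and 2.5% hematocrit were first exposed to compound for 72 h at 37 C; signals were normalised to artemisinin (0.29 uM) and vehicle wells.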

Assay [3] in a line: qHTS profiling for inhibitors of Plasmodium falciparum (DD2) proliferation (AID 743323; call rule not given here). Conditions: lower = more inhibition; at 28.7 µM (top of the series) unless noted. A digest of the protocol:
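1536-well qHTS; infected RBCs 0.3% parasitemia/2.5% Hct final; cpd 72 h 37 C 5% CO2; lysis buffer + SYBR Green I, o/n RT dark; FI 485/535; norm. to 0.29 uM artemisinin and DMSO, plate-stack corrected.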

A short description of assay [4]: qHTS profiling for inhibitors of Plasmodium falciparum (HB3) proliferation (AID 743324).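 Also: 100% = DMSO vehicle wells and 0% = artemisinin-treated control wells.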 The following applies: Plasmodium falciparum HB3 blood-stage proliferation; at 28.7 µM (top of the series) unless noted. A digest of the protocol: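 SYBR Green fluorescence (485 ex/535 em) of lysed cultures, incubated overnight at room temperature in the dark, quantifies parasite DNA. Infected erythrocytes at 0.3% parasitemia and 2.5% hematocrit were exposed 72 h; values normalized to DMSO and 0.29 uM artemisinin controls.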

Assay [5] can be described thus: Cell Proliferation Assay Versus the ED40515 IL2 Dependent ATL cell lines (AID 1053195; calls by dose curve). The following applies: ED40515 IL2-dependent ATL cells. An outline of the steps: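 CellTiter-Glo luminescence (15 min, RT) measured viability after 48 hours at 37C; cells were ED40515 +IL2, 1000/well, in phenol red-free RPMI with 5% FBS. Controls: DMSO and 9.2 uM bortezomib.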

The nature of assay [6]: Cell Proliferation Assay Versus the ED40515 IL2 Independent ATL cell lines (AID 1053194; calls by dose curve). The following applies: ED40515 IL2-independent ATL cells. A digest of the protocol: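 CellTiter-Glo luminescence, read after 15 min at RT, gave viability of IL-2-free ED40515 cells (1000/well, RPMI plus 5% FBS) following 48 h drug exposure at 37C. Control wells held DMSO or 9.2 uM bortezomib.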

Assay [7] can be described thus: qHTS profiling of the MIPE4 collection as inhibitors of Plasmodium falciparum (3D7) proliferation (AID 743344; call rule not given here;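 also: scaled between DMSO vehicle wells and 0.29 µM artemisinin as full inhibition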). Conditions: P. falciparum 3D7 in erythrocytes, SYBR Green DNA fluorescence, 72 h; at 28.5 µM (top of the series) unless noted. A digest of the protocol: as §1
A short description of assay [8]: qHTS profiling of the MIPE4 collection as inhibitors of Plasmodium falciparum (DD2) proliferation (AID 743345; call rule not given here). The following applies: P. falciparum Dd2 in erythrocytes, SYBR Green DNA, 72 h; at 28.5 µM (top of the series) unless noted. An outline of the steps:
as §1

The nature of assay [9]: qHTS profiling of the MIPE4 collection as inhibitors of Plasmodium falciparum (DD2) proliferation (Rep 2) (AID 743346; call rule not given here). The following applies: P. falciparum Dd2 in erythrocytes, SYBR Green DNA, 72 h; at 28.5 µM (top of the series) unless noted. A digest of the protocol: as §1
A short description of assay [10]: High-throughput drug toxicity screening in the BPDCN cell line Gen2.2 (AID 1224824; call rule not given here;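 also: cells exposed to compounds for 48 h before reading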). Conditions: Gen2.2 BPDCN cells; at 45.8 µM (top of the series) unless noted. An outline of the steps: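 Gen2.2 cells (500/well) in phenol red-free RPMI with 10% FBS were exposed to compounds for 48 h at 37 °C, 5% CO2. Viability was read by CellTiter-Glo luminescence and normalized to DMSO (100%) and 9.2 uM bortezomib (0%).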

Assay [11] is described as follows: High-throughput drug toxicity screening in the BPDCN cell line Cal-1 (AID 1224825; call rule not given here). The following applies: Cal-1 BPDCN cell viability, qHTS; at 45.8 µM (top of the series) unless noted. A digest of the protocol: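 CellTiter-Glo luminescence after 48 h compound exposure; percent activity scaled with DMSO as 100% and bortezomib (9.2 uM final) as 0%. Cal-1 cells seeded at 500/well in RPMI, 10% FBS, no phenol red.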

Assay [12] in a line: qHTS assay for measurement of the activity of small molecule inhibitors on Zika virus induced Caspase-3 activity in human iPSC derived neural progenitor cells (hNPCs) (AID 1224857). Also: % of control where 0% means no effect; nearly all actives have a fitted effect of over 65% in size. An outline of the steps: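 Values are percent inhibition of virus-induced caspase-3/7 signal, scaled between uninfected cells and ZIKV-infected cells. Infection used 2 FFU/cell for 6 h after 1 h compound exposure.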

A short description of assay [13]: qHTS assay for measurement of the activity of small molecule inhibitors on Zika virus induced Caspase-3 activity in human astrocytoma cells (AID 1224859).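 Also: plate controls were ZIKV-infected untreated cells for no effect and uninfected cells for full effect.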 A digest of the protocol:
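Compound added 1 h pre-infection; ZIKV 2 FFU/cell on SNB-19 cells, 6 h, 37 C/5% CO2. Caspase-Glo 3/7 luminescence; values as % inhibition of ZIKV-induced caspase activity.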

Assay [14] can be described thus: qHTS Screen of the MIPE 4.0 Collection Against Ewings Sarcoma (RDES) (AID 1259252). Also: potency is read from the fitted curve at half-maximal effect; nearly all actives have a fitted effect of over 35% in size. A digest of the protocol:
(§2)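 Viability screen: 48 h incubation at 37C, 95% humidity, 5% CO2 with serially titrated compound, followed by CellTiter-Glo readout.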

The nature of assay [15]: qHTS Screen of the MIPE 4.0 Collection Against Ewings Sarcoma (TC71) (AID 1259253). Also: potency is read from the fitted curve at half-maximal effect; nearly all actives have a fitted effect of over 40% in size. A digest of the protocol: as §2
Assay [16] in a line: qHTS Screen of the MIPE 4.0 Collection Against Ewings Sarcoma (EW8) (AID 1259255). Also: potency is read from the fitted curve at half-maximal effect; nearly all actives have a fitted effect of over 35% in size. An outline of the steps: as §2
A short description of assay [17]: qHTS profiling of the MIPE4 collection as inhibitors of Plasmodium falciparum (HB3) proliferation (AID 743347; call rule not given here;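 also: plate controls were DMSO vehicle wells for no effect and artemisinin wells for full effect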). Conditions: P. falciparum HB3 in erythrocytes, SYBR Green DNA, 72 h; at 28.5 µM (top of the series) unless noted. An outline of the steps: as §1

Molecules are shown by their SMILES. Records with an inconclusive call do not appear. Active and inactive are the calls of the source. Unless noted, calls follow the shape of the dose curve; as a rule, active = well fitted curve in the direction sought with a large enough effect; inconclusive = small, poorly fitted or top-dose-only effect, or another doubt; inactive = no such curve, though single readings can be large; an effect the other way counts as inactive or inconclusive.

With `O=C(OCC#CCSc1nnc(-c2ccc3ccccc3c2)o1)c1cc2ccccc2s1`, the max response in assay [1] was 9.28% (inactive). The remaining parasite growth % (stronger effect = lower value) in assay [2] is 117%. Moreover, in [3], the activity, percent of control came out at 105%. The remaining proliferation (% of control), lower = more inhibition in assay [4] worked out at 125%. For the same molecule, in [5], the Potency is 11.8 µM (active).

Consider `Cc1ccc2c(c1)C(=O)[C@@]1(O)CCN(c3ccccc3)C1=N2`, for which the max response in assay [1] was -1.35% (inactive). Moreover, the remaining parasite growth % (stronger effect = lower value) in assay [2] amounted to 104%. Moreover, in [3], the activity, percent of control amounted to 112%. In addition, in assay [4], the remaining proliferation (% of control), lower = more inhibition is 36.1%. In [6], the Potency is 13.2 µM (active).

For the molecule `CCCS(=O)(=O)Nc1ccc(F)c(C(=O)c2c[nH]c3ncc(-c4ccc(Cl)cc4)cc23)c1F`, the max response in assay [1] is 14.6% (inactive). Also, the remaining parasite growth % (stronger effect = lower value) in [2] came out at 17.1%. In addition, the activity, percent of control in [3] was 22.9%. In addition, the remaining proliferation (% of control), lower = more inhibition in assay [4] is 22.8%. Besides, the parasite growth, % of DMSO control in assay [7] worked out at 17.9%. Moreover, in [8], the parasite growth remaining, % of DMSO control (lower = more inhibition) amounted to 24%. The molecule further came in with a parasite growth, % of control (lower = inhibition) in assay [9] of 52.1%. The Potency in [5] is 20.9 µM (active); in assay [14] it was 13.2 µM (active); in assay [15], 14.8 µM (active). The cell viability, % of control (lower = more cytotoxic) in assay [10] came out at 453%. In assay [11], the viability (% of control) was 99.1%. The Potency entry in assay [12] and in assay [13] was “inactive” throughout.

`CC[C@H](Nc1ncnc2nc[nH]c12)c1nc2cccc(F)c2c(=O)n1-c1ccccc1`: the max response in [1] is 14.6% (inactive). The Potency was 5.9 µM (active) in assay [5], 2.35 µM (active) in assay [14], 2.96 µM (active) in assay [15] and 2.64 µM (active) in assay [16]. The cell viability, % of control (lower = more cytotoxic) in assay [10] was 4.94%. This molecule returned a viability (% of control) in assay [11] of 18.8%. Further, the Potency result in assay [12] and in assay [13] was “inactive” in each case.

`C[C@H](NC(=O)Cc1cc(F)cc(F)c1)C(=O)N[C@@H]1C(=O)N(C)c2ccccc2-c2ccccc21`: the max response in assay [1] was -14.2% (inactive). The remaining parasite growth % (stronger effect = lower value) in assay [2] was found to be 7.69%. Further, the activity, percent of control in assay [3] was determined as 7.48%. Further, the remaining proliferation (% of control), lower = more inhibition in assay [4] stood at 6.09%. Also, the parasite growth, % of DMSO control in assay [7] turned out to be 10.3%. The parasite growth, % of control (lower = inhibition) in assay [9] worked out at 12.3%. In addition, the growth, % of control in assay [17] turned out to be 3.07%. Besides, the Potency was 20.9 µM (active) in assay [5], 8.33 µM (active) in [14], 10.5 µM (active) in [15] and 11.8 µM (active) in assay [16]. In assay [10], the cell viability, % of control (lower = more cytotoxic) came out at 176%. The same molecule came in with a viability (% of control) in [11] of 43.1%. Besides, the Potency entry in assay [12] and in assay [13] was “inactive” each time.

For `COCC(=O)NCC=Cc1ccc2ncnc(Nc3ccc(Oc4ccc(C)nc4)c(C)c3)c2c1`, in [1], the max response was -4.65% (inactive). The remaining parasite growth % (stronger effect = lower value) in assay [2] turned out to be 28.2%. The activity, percent of control in assay [3] is 24.1%. In assay [4], the remaining proliferation (% of control), lower = more inhibition was found to be 7.14%. The same molecule yielded a parasite growth, % of DMSO control in [7] of 15.6%. The same molecule gave a parasite growth remaining, % of DMSO control (lower = more inhibition) in [8] of 70.2%. In assay [9], this molecule came in with a parasite growth, % of control (lower = inhibition) of 29.4%. Moreover, the Potency in [5] is 4.69 µM (active); in assay [14] it was 20.9 µM (active); in assay [15], 23.5 µM (active). For the same molecule, in assay [10], the cell viability, % of control (lower = more cytotoxic) is 222%. In assay [11], this molecule returned a viability (% of control) of 20.7%. For the same molecule, the Potency entry in [12] and in assay [13] was “inactive” in each case.

Regarding `CNC(=O)c1ccccc1Sc1ccc2c(/C=C/c3ccccn3)n[nH]c2c1`, the max response in [1] was 40.9% (inactive). The Potency in [6] was 16.6 µM (active).

For the molecule `COc1ccc(-c2ccc3c(N4CCOC[C@H]4C)nc(N4CCOC[C@H]4C)nc3n2)cc1CO`, the remaining parasite growth % (stronger effect = lower value) in assay [2] was 15.5%. Further, in [3], the activity, percent of control worked out at 19.8%. Moreover, the remaining proliferation (% of control), lower = more inhibition in [4] amounted to 10.7%. The molecule further displayed a parasite growth, % of DMSO control in assay [7] of 6.01%. In [9], this molecule registered a parasite growth, % of control (lower = inhibition) of 13.1%. In addition, in assay [17], the growth, % of control was found to be 7.68%. The Potency is 0.0935 µM (active) in [5], 0.0332 µM (active) in assay [15] and 0.0264 µM (active) in assay [16]. Besides, the cell viability, % of control (lower = more cytotoxic) in assay [10] came to 11.3%. For the same molecule, in assay [11], the viability (% of control) was 22%. Besides, the Potency result in assay [12] and in assay [13] was “inactive” throughout.

Take `CCN(CCCO)CCCOc1ccc2c(Nc3cc(CC(=O)Nc4cccc(F)c4)[nH]n3)ncnc2c1`: the Potency was 0.743 µM (active) in assay [1] and 26.4 µM (active) in assay [6]. Also, in assay [2], the remaining parasite growth % (stronger effect = lower value) is -1.31%. Besides, the activity, percent of control in assay [3] stood at 1.34%. The remaining proliferation (% of control), lower = more inhibition in [4] was 0.759%.

With `Cc1c(CCOc2ccc(C(=O)O)cc2)c2cc(Cl)ccc2n1C(c1ccccc1)c1ccccc1`, the max response in [1] is 6.58% (inactive). For the same molecule, the remaining parasite growth % (stronger effect = lower value) in assay [2] turned out to be 84.7%. In addition, the activity, percent of control in [3] stood at 81.3%. In assay [4], the remaining proliferation (% of control), lower = more inhibition worked out at 23.4%. This molecule showed a parasite growth, % of DMSO control in [7] of 30.6%. Moreover, the parasite growth, % of control (lower = inhibition) in assay [9] worked out at 41.9%. Further, the growth, % of control in assay [17] was determined as 63.5%. The Potency in [5] is 23.5 µM (active); in [14], 18.7 µM (active); in assay [15], 16.6 µM (active); in assay [16] it was 14.8 µM (active). Moreover, the cell viability, % of control (lower = more cytotoxic) in [10] was 222%. The same molecule yielded a viability (% of control) in [11] of 96.5%. Besides, the Potency result in [12] and in assay [13] was “inactive” throughout.
